# Calls of active or inactive are those of the source. The calls were made as follows: active = hit-call score of the fitted dose curve at least 0.9, where 1 is the maximum; inactive = score below 0.9.
# Experiment: CCTE_Padilla_ZF_144hpf_TERATOSCORE: (Legacy) CCTE's 144 Hour Post-fertilization zebrafish Assay Teratoscore, Padilla Lab (AID 2283679);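 as to AC50: zebrafish embryos with chorions exposed by immersion from 6-8 hpf to 5 dpf with daily renewal; teratogenicity score from eye scoring of death hatching and malformations at 144 hpf; higher score means more developmental defects relative to DMSO baseline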
# How it was run: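 Larvae scored by eye at 144 hpf for death, hatching and malformations after a day in clean Hanks'. Before that, daily-renewed exposure at 80 uM (0.4% DMSO, 26C) from roughly 6-8 hpf through 5 dpf, 4 embryos per chemical.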
SMILES,AC50,outcome
CCCCOC(=O)c1ccccc1,59.1 µM (active),–
O=C(O)c1cccc(C[C@@H]2COc3ccc(OCc4nc5cc(F)ccc5s4)cc3[C@@H]2O)c1,0.463 µM (active),–
CCCCC(CC)C(=O)OCCOCCOCCOC(=O)C(CC)CCCC (stereo not drawn),4.5 µM (active),–
OCc1ccccc1,–,inactive
NC(=O)N(O)[C@@H]1COc2cc(OCc3ccccc3)ccc21,–,inactive
O=c1[nH]cnc2c1ncn2[C@H]1CC[C@@H](CO)O1,–,inactive
Cn1cc[nH]c1=S,–,inactive
c1ccc(C(O[C@@H]2CCCN(CCc3ccc4c(c3)OCO4)C2)c2ccccc2)cc1,2.1 µM (active),–
COc1cc2c(c(OC)c1OC)-c1ccc(OC)c(=O)cc1[C@@H](NC(C)=O)CC2,61.5 µM (active),–
C=CCc1cc(S(=O)(=O)c2ccc(O)c(CC=C)c2)ccc1O,60 µM (active),–
CC[C@H](C)C(=O)O[C@H]1C[C@H](O)C=C2C=C[C@H](C)[C@H](CC[C@@H](O)C[C@@H](O)CC(=O)O)[C@H]21,–,inactive
CCCCCCCC1CCC(=O)O1 (stereo not drawn),8.03 µM (active),–
COc1cc(C(C)C)c2c(c1)S(=O)(=O)N(COc1cc(=O)n3cccc(OCCN4CCCCC4)c3n1)C2=O,15.5 µM (active),–
CCN(CC)C(=S)SSC(=S)N(CC)CC,0.183 µM (active),–
CCCc1ccccc1,–,inactive
CC(C)c1nnc2ccc(-c3ocnc3-c3cc(F)ccc3F)cn12,61.9 µM (active),–
CC(C)C(=O)Nc1ccc([N+](=O)[O-])c(C(F)(F)F)c1,14.2 µM (active),–
C[C@@H](Oc1ccc(CNC(=O)c2cccnc2Oc2ccc3c(c2)OCO3)c(F)c1)C(=O)O,–,inactive

# Source: PubChem BioAssay (EPA / NIEHS)
